The values that follow come from PubChem BioAssay (NCI).

Holding throughout (experiment): NCI-60 one-dose screen, 48 h (100 = growth as untreated, 0 = no growth, -100 = all killed)
Experiment [1] has as its system HT29 colon. As to conditions: 10 µM unless noted.
Experiment [2] relates to SNB-75 CNS. The conditions noted are these: 10 µM unless noted.
Experiment [3] concerns SNB-19 CNS. The conditions noted are these: 10 µM unless noted.
Experiment [4] deals with U251 CNS. As to conditions: 10 µM unless noted.
For experiment [5], the system named is PC-3 prostate. As to conditions: 10 µM unless noted.
In experiment [6] the test system is SK-MEL-5 melanoma. As to conditions: 10 µM unless noted.
Experiment [7] concerns UACC-62 melanoma. The conditions noted are these: 10 µM unless noted.
Experiment [8] deals with LOX IMVI melanoma. As to conditions: 10 µM unless noted.
Experiment [9] relates to SK-MEL-28 melanoma. As to conditions: 10 µM.
The test system of experiment [10] is SK-MEL-2 melanoma. As to conditions: 10 µM unless noted.
Experiment [11] relates to EKVX NSCLC. The conditions noted are these: 10 µM unless noted.
Experiment [12] concerns SN12C renal. As to conditions: 10 µM unless noted.
Experiment [13] deals with UO-31 renal. As to conditions: 10 µM unless noted.
For experiment [14], the system named is TK-10 renal. As to conditions: 10 µM unless noted.
Experiment [15] deals with ACHN renal. The conditions noted are these: 10 µM unless noted.
The test system of experiment [16] is CAKI-1 renal. As to conditions: 10 µM unless noted.
Experiment [17] has as its system A498 renal. The conditions noted are these: 10 µM unless noted.
Experiment [18] has as its system CCRF-CEM leukemia. As to conditions: 10 µM unless noted.
Experiment [19] deals with MOLT-4 leukemia. The conditions noted are these: 10 µM unless noted.
In experiment [20] the test system is SR leukemia. The conditions noted are these: 10 µM unless noted.

About 83,000 compounds went through this panel and 20% of them were active in at least one assay; those are over-represented in the sample as a whole.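 The endpoint reported here, percent growth, reads 100 for growth as untreated, 0 for no net growth and -100 for all cells dead.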 Unmarked numbers belong to inactive results. Active and inactive are the calls of the source. The calls were made as follows: active = growth percent below 10; inactive = the rest.

In the case of `COc1ccc(/C(C#N)=C/c2nc3c(N4CCOCC4)nc(Cl)nc3n2C)cc1OC`, the growth in experiment [1] was 3.73% (active); in experiment [2], -7.9% (active); in experiment [3], 23.5%; in [4] it was 12.5%; in experiment [5], 9.66% (active); in experiment [6] it was -50.5% (active). Besides, the growth in experiment [7] was -5.32% (active); in experiment [8], -71% (active); in experiment [9], 15.1%; in [10], 42.7%; in experiment [11], 20.1%; in [12] it was 11.2%. In addition, the growth in experiment [13] was -92.9% (active); in [14], -21.1% (active); in [15], -51.3% (active); in experiment [16], -14.2% (active); in experiment [17] it was -27.8% (active); in experiment [18] it was 11.8%. In addition, the values for the growth in experiment [19] and in experiment [20] were 2.05% (active) and 17.7%, respectively.
As for `O=C(Nc1ccc(N2CCNCC2)cc1)c1[nH]ncc1Nc1cc(Oc2ccccc2)ncn1`, the growth in experiment [1] is -59.7% (active); in experiment [2], 49.1%; in [3], 45.9%; in experiment [4], 24.4%; in experiment [5] it was -60.3% (active); in experiment [6] it was 22.8%. The growth was -5.09% (active) in experiment [7]; -81% (active) in experiment [8]; 46.9% in [9]; 72.3% in [10]; 32.5% in experiment [11]; 2.47% (active) in experiment [12]. The growth in experiment [13] is -13.1% (active); in experiment [14], 49.5%; in experiment [15], -99.1% (active); in [16] it was 18.4%; in experiment [17] it was 40.6%; in experiment [18] it was -27.5% (active). In addition, the growth was -16% (active) in [19] and 1.43% (active) in [20].
On to `CNCCNc1nc2ccccc2c2c(=O)c3cc(F)ccc3sc12`, for which the growth in experiment [1] was -30.9% (active); in experiment [2], 47.4%; in [3] it was 69.1%; in experiment [4] it was -53.3% (active); in experiment [5], 34%; in experiment [6], 88.1%. Moreover, the growth in experiment [7] was 22.3%; in experiment [8], 17.7%; in experiment [9], 84.6%; in experiment [10], 85.2%; in [11] it was 71.9%; in experiment [12], 67.2%. The growth in experiment [13] is 41.3%; in experiment [14], 60.2%; in experiment [15], 37.3%; in [16], 44%; in experiment [17], 38.9%; in experiment [18] it was 15.5%. The growth was -18.9% (active) in [19] and 13.6% in experiment [20].
Consider `O=c1c(-c2nc3ccccc3[nH]2)cc2ccccc2n1Cc1cn(Cc2ccc(F)cc2)nn1`, for which the growth in [1] is 2.52% (active); in experiment [2] it was -19.2% (active); in experiment [3], 21.8%; in experiment [4], 14.2%; in [5], 22%; in experiment [6], 6.69% (active). In addition, the growth was 17.2% in experiment [7]; 12.8% in [8]; 45.1% in [9]; 36% in [10]; 31.4% in experiment [11]; 14.2% in [12]. Besides, the growth in experiment [13] was -18.9% (active); in experiment [14] it was 21.7%; in experiment [15], 15%; in experiment [16] it was 32.9%; in [17], -14.5% (active); in [18] it was 23.4%. The growth in [19] was 19.9%; in experiment [20], 30.2%.
`O=c1c2cc(F)ccc2sc2c(NCCN3CCCC3)nc3ccccc3c12`: the growth in experiment [1] was 13.9%; in experiment [2], 77.6%; in experiment [3], 69.2%; in experiment [4], 35.7%; in experiment [5] it was 61%; in experiment [6], 79.7%. Further, the growth in [7] was 38.2%; in experiment [8] it was 28.4%; in experiment [9] it was 71.6%; in experiment [10], 91%; in experiment [11], 66.2%; in experiment [12] it was 70.4%. For the same molecule, the growth in [13] was 45.3%; in [14] it was 64.8%; in experiment [15], 35.6%; in experiment [16] it was 62.8%; in experiment [17], 26%; in experiment [18], 33.5%. The values for the growth in experiment [19] and in experiment [20] were 5.14% (active) and 16.7%, respectively.
For `O=C(O)c1cn(C2CC2)c2cc(N3CCN(C(=O)C[n+]4ccccc4)CC3)c(F)cc2c1=O`, the growth is 109% in [1]; 97.2% in experiment [2]; 99.4% in experiment [3]; 92.4% in experiment [4]; 106% in experiment [5]; 101% in experiment [6]. For the same molecule, the growth is 105% in experiment [7]; 98.1% in experiment [8]; 112% in [9]; 96.5% in experiment [10]; 94.4% in experiment [11]; 97.5% in [12]. Also, the growth was 88.1% in [13]; 99.3% in experiment [14]; 103% in [15]; 94.3% in [16]; 87.6% in experiment [17]; 97.4% in experiment [18]. Moreover, the growth in experiment [19] was 104%; in experiment [20], 107%.
Regarding `CC(=O)c1ccc2oc(=O)n(Cc3ccc(C#N)cc3)c(=O)c2c1`, the growth in experiment [1] was 112%; in experiment [2], 87.3%; in [3] it was 104%; in [4], 105%; in [5], 97.5%; in experiment [6] it was 105%. The growth in experiment [7] is 97.9%; in [8], 97.8%; in [9], 104%; in [10], 101%; in experiment [11], 101%; in experiment [12] it was 99.3%. The growth in [13] is 85.6%; in [14] it was 103%; in experiment [15] it was 104%; in experiment [16], 94.6%; in [17] it was 91.1%; in experiment [18], 106%. Further, the growth is 107% in experiment [19] and 109% in experiment [20].
Turning to `O=C(/C=C/c1ccc(C(F)(F)F)cc1)c1ccc(Nc2nc(NCCO)nc(Nc3ccc(Cl)cc3)n2)cc1`, the growth in experiment [1] is 5.76% (active); in [2], 37.4%; in experiment [3] it was 76%; in [4], -41.8% (active); in experiment [5], 32.9%; in [6], 84.7%. For the same molecule, the growth in [7] is 62.4%; in experiment [8], 0.53% (active); in experiment [9] it was 73%; in [10], 99.9%; in [11], 59.1%; in experiment [12], 79.1%. Besides, the growth in [13] was 59.9%; in experiment [14] it was 86.6%; in experiment [15] it was 52.2%; in [16], 68.2%; in experiment [17], 78.5%; in experiment [18], 18.2%. In addition, the growth was 20.7% in experiment [19] and 21.2% in [20].
